Mcl1-Noxa inh = Mcl-1/Noxa interaction inhibition; Q07820; TR-FRET Mcl-1/Noxa peptide binding, 2 h; inhibition, % at 21.7 µM; actives 1.5% (n = 220,000); AID 1022;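 active = compounds that cut the protein-peptide binding signal by more than 50% relative to plate controls in a single-dose test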;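 note: His-tagged Mcl-1 with rhodamine Noxa BH3 peptide and terbium anti-His antibody; 0% = Mcl-1 plus Noxa peptide wells and 100% = peptide-only wells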
Target sequence (Q07820 whole entry, looked up): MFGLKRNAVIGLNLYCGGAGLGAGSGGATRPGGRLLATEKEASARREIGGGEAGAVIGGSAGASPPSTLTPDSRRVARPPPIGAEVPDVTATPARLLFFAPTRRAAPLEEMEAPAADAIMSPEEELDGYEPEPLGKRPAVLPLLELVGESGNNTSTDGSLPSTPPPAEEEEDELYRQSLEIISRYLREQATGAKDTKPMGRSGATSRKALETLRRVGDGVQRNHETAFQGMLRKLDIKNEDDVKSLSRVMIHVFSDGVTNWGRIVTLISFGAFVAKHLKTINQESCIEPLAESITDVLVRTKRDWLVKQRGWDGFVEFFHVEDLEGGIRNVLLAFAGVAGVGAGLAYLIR
Hck Nef HTS = blocks Nef-activated human Hck kinase; P08631; Recombinant Hck-YEEI plus Nef, Z-Lyte FRET kinase assay; inhibition, % at 20 µM; actives 0.68% (n = 220,000);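 active = Hck-Nef kinase inhibition above about 50%, limit read from the data; inactive = inhibition below that limit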;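 note: 0% = DMSO with Hck plus Nef and 100% = Hck alone without Nef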
Mcl1 Bid PPI = Mcl-1/Bid interaction inhibition. Q07820. TR-FRET Mcl-1/Bid-Dy647 peptide binding, 1536-well. inhibition, % at 21.7 µM. actives 0.97% (n = 220,000). AID 1021;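 active = compounds that cut the binding signal by more than half at the single screening dose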;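 note: His-tagged Mcl-1 with europium anti-His antibody binding Bid BH3 peptide; 0% = Mcl-1 plus peptide wells and 100% = peptide-only wells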
14-3-3 Bad inh = disrupts binding of bovine 14-3-3 zeta to phospho-Bad peptide; P63103; TR-FRET 14-3-3zeta/Dy647-pBad peptide displacement, 1 h; inhibition, % at 21.7 µM; actives 0.71% (n = 220,000);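 active = inhibition above about 70%, limit read from the data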;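 note: 0% = full 14-3-3 plus peptide FRET controls and 100% = background without 14-3-3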
Target sequence (P63103 whole entry, looked up): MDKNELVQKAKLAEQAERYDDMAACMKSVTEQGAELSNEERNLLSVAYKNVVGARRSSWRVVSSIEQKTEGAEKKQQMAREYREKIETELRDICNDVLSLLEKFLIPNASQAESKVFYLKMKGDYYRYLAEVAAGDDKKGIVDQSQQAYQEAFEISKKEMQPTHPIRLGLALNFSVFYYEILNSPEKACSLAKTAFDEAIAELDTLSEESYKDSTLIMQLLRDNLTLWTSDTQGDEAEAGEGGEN
Bim-Mcl-1 = human Bim-Mcl-1 interaction inhibition. AID 1009. Bead-based flow cytometry, Bim peptide-Mcl-1 binding. Q07820. actives 0.1% (n = 190,000). inhibition, % at 10 µM; in the data active = inhibition above about 40%;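 note: 0% = no compound tracer wells and 100% = peptide blocker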
eIF4E-4G inh = inhibitors of eIF4E and eIF4G interaction in translation initiation | actives 0.37% (n = 220,000) | inhibition, % at 21.7 µM | TR-FRET eIF4E-eIF4GI(517-606) binding, 2 h | P63073+Q04637;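 active = inhibition above about 30%, limit read from the data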;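 note: 0% = full FRET control wells and 100% = background wells lacking eIF4GI fragment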
Starred values were filed as active, the others as inactive; . = not tested or not shown; [ ] = dose if it differs, or a comment. Shown are actives, neighbours in structure and some others; about 3.5% of the full set was active somewhere.

SMILES	Mcl1-Noxa inh	Hck Nef HTS	Mcl1 Bid PPI	14-3-3 Bad inh	Bim-Mcl-1	eIF4E-4G inh
CCOc1ccc(N2Nc3n[nH]c(N)c3N2)cc1	0.9	13.4	-28.4	-1.1	0.0	-0.9
Cc1nc(NC(=O)c2ccccc2)sc1-c1csc(Nc2ccc(Cl)cc2)n1	-15.9	-1.0	-11.3	70.4*	-2.0	-2.6
COc1ccc(N2CCN(C(=O)CSc3nnc(NC(=O)C4CCC4)s3)CC2)cc1	13.0	19.4	-23.2	-2.6	1.0	2.4
COc1cc2[nH]c3c(N4CCN(c5ccccn5)CC4)ncnc3c2cc1OC	63.6*	3.0	-16.0	-6.7	4.0	1.4
CCCCn1c(=O)[nH]c(=O)c2c1nc(-c1ccc(-c3ccccc3Br)o1)n2CC	55.4*	4.3	-5.7	13.7	-3.0	4.0
O=C(N/N=C1\CCc2ccccc21)c1ccccc1O	20.8	2.6	3.9	-1.3	-4.0	-1.7
CC(=O)Nc1ccc(/C=N/NC(=S)NC(C)C)cc1	52.5*	24.1	5.6	-1.7	-1.0	-3.2
COc1ccccc1CCc1nnc(CCC(=O)NC(C)Cc2cccnc2)o1 (stereo not drawn)	9.3	20.7	82.9*	0.2	0.0	-1.1
CCn1c2ccccc2c2cc(NC(=O)CNCC3CCCO3)ccc21 (stereo not drawn)	51.6*	17.1	5.1	28.8	-1.0	5.8
CSc1nc(=O)n2cccc(C)c2n1	4.2	3.2	-5.3	97.2*[fluorescence artefact?]	0.0	-4.5
COc1ccc(N2CCC(CNC(=S)Nc3cc(C)cc(C)c3)C2)cc1 (stereo not drawn)	10.9	-22.2	-147.6	1.1	.	14.3
CCc1ccccc1NC(=O)c1cccc(NC(=O)/C=C/c2ccco2)c1	19.2	0.5	-19.6	18.1	-6.0	-4.0
CCCn1c(/N=C/c2ccccc2O)nc2ccccc21	7.4	0.7	-19.5	0.1	-5.0	-0.5
Cc1sc2ncnc(NCCCN3CCCC3=O)c2c1C	6.9	23.5	-13.2	-7.6	-8.0	-0.4
O=C(Nc1ccc(Br)cc1)c1ccc(N2C(=O)C3CC=CCC3C2=O)cc1 (stereo not drawn)	58.5*	3.8	-33.2	-0.3	0.0	-2.2
N#C/C(=C/c1ccc(-c2ccc(S(N)(=O)=O)cc2)o1)C(=O)Nc1ccccc1	35.7	3.1	-18.3	2.6	3.0	-2.4
COc1cc2c(C)nc3onc(-c4ccccc4)c3c2cc1OC	21.7	2.7	-19.6	2.6	4.0	-3.0
CCOC(=O)C1=C(C)C(c2ccc(OC)cc2OC)NC(=O)N1 (stereo not drawn)	3.0	1.0	-8.5	0.9	-5.0	1.6
COc1ccc(-n2c(SCC(=O)N3CCc4ccccc43)nnc2-c2c[nH]c3ccccc23)cc1	-12.0	40.8	-32.4	78.1*	-1.0	8.9
CC1CC(Nc2ccccc2N)=CC(=O)O1 (stereo not drawn)	-1.2	-20.4	-62.2	-5.3	1.0	-14.5
Cc1ccc(-n2c(=O)c(C#N)cc3c(=O)n4ccccc4nc32)cc1	-3.1	93.9*	-7.4	1.4	-6.0	-0.8
Nc1nnc(CC(=O)N/N=C/c2ccc(-c3ccc(Cl)cc3Cl)o2)s1	51.1*	27.7	49.4	49.1	.	-16.7
CC1CCN(Cc2nc(-c3ccccc3)no2)CC1	11.0	-0.5	15.1	75.7*	0.0	2.0
CN(CCO)c1nc(N)c2c(N)nc3c(c2c1C#N)CC(=O)N3C1CCCC1	46.2	0.6	-22.7	-11.2	3.0	3.3
CCOC(=O)C1=C(C)N(c2ccccc2)C(=O)/C1=C\c1cccs1	8.9	-0.4	-14.8	-5.2	2.0	0.9
SMILES	Mcl1-Noxa inh	Hck Nef HTS	Mcl1 Bid PPI	14-3-3 Bad inh	Bim-Mcl-1	eIF4E-4G inh
Cc1nc2cc3c(cc2c(C)c1C(=O)OC(C)C)OCO3	10.9	4.7	0.4	4.6	-3.0	8.9
CCOc1c(Cl)cc(/C=N/NC(N)=S)cc1OC	17.2	5.0	-89.0	-13.3	-3.0	-22.8
Nc1nnc(CC(=O)Nc2ccccc2)s1	-9.7	-7.4	-16.4	-0.6	.	3.7
CC(C)OC(=O)Cn1cnc2ccc(Br)cc2c1=O	106.7*	-0.7	0.4	4.9	-3.0	-0.6
C=C(C)C(=O)Nc1ccc2c(c1)OCCOCCOCCO2	52.5*	25.6	-33.9	43.8	.	5.2
COc1ccc(/C=C(\C#N)c2nc3ccc(C)cc3[nH]2)cc1Oc1ccc(C(F)(F)F)cc1[N+](=O)[O-]	-0.3	22.3	-12.2	11.7	0.0	-27.2
Cc1ccc(C2C(/C=C3/SC(=S)NC3=O)=C(c3cccs3)Oc3ccccc32)cc1 (stereo not drawn)	90.4*	-1.4	1.5	0.8	4.0	-1.7
O=C(O)c1ccc(N2C(=O)CC(N3C(=O)/C(=C/c4ccc(Cl)cc4)SC3=S)C2=O)cc1 (stereo not drawn)	4.0	3.9	-17.9	32.0	.	-0.3
S=C(Nc1ccc(Cl)c(Cl)c1)NN1CCOCC1	11.8	2.5	-29.1	2.9	-4.0	-1.0
O=C(c1cccc(Cl)c1)N1CCN(Cc2ccccc2F)CC1	28.7	1.3	69.3*	84.5*	-2.0	3.9
Cc1cc(=O)[nH]c(SCC(=O)Nc2ccc(Cl)cn2)n1	-8.7	2.9	-2.6	-12.9	-2.0	4.8
CCCc1nc(-c2cc3ccccc3[nH]c2=O)no1	6.2	11.0	-31.5	96.0*	.	-0.9
CCCS(=O)c1nc(C)cc(C)c1S(C)(=O)=O (stereo not drawn)	15.2	17.8	4.5	-13.1	-1.0	0.7
COc1ccc(OC)c(C2C(C#N)=C(N)Oc3cc(N)ccc32)c1 (stereo not drawn)	7.5	-6.1	-28.6	-14.0	0.0	-3.5
N#C/C(=C/c1ccc(-c2ccc(S(N)(=O)=O)cc2)o1)c1nc2ccccc2s1	20.8	3.7	53.0*	64.6	-23.0	15.8
C[C@H](NC(=O)c1nc[nH]c1C(=O)N1CCc2ccccc2C1)C(=O)OCc1ccccc1	-12.2	20.2	-42.9	-4.8	.	-0.6
CC1=CC(C)(C)Nc2ccc(C)cc21	22.5	0.9	-12.9	81.0*	0.0	6.4
Cc1cnc([N+](=O)[O-])n1CCOC(=O)NC(=O)c1ccccc1	-1.0	22.6	8.4	-7.6	2.0	-3.3
Cn1ccnc1SCC(=O)c1ccc([N+](=O)[O-])cc1	3.5	-9.9	-25.8	-4.4	-2.0	-3.9
O=C(CNC(=O)c1ccc2ccccc2c1)OCC(=O)N1CCN(S(=O)(=O)c2ccc3ccccc3c2)CC1	1.5	-2.9	1.5	-10.9	-1.0	5.6
O=C(COC(=O)c1ccc2c(c1)C(=O)N(Cc1ccncc1)C2=O)Nc1ccccc1[N+](=O)[O-]	83.1*	3.4	19.7	31.8	-8.0	-1.8
Cc1cccc(NC2=CC(=O)OC(C)C2)c1 (stereo not drawn)	-0.2	-14.3	-28.5	80.8*	1.0	0.9
CC(=O)NS(=O)(=O)c1ccc(NC(=O)CC(C)c2ccccc2)cc1 (stereo not drawn)	11.7	13.8	-2.6	-0.5	-3.0	0.3
NC(=O)COC(=O)c1cc(-c2ccco2)nc2ccccc12	60.7*	-13.2	9.4	2.4	.	5.4

Screens (PubChem BioAssay)
